Hits are enriched below; roughly 3.4% of the tested compounds scored in any of these assays.
GPR151 ag = human GPR151 activation; Q8TDV0; PathHunter beta-arrestin GPR151 cells, luminescence; activation, % at 11.2 µM; actives 1% (n = 650,000); in the data active means activation above about 4.9%;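 further: 0% = median of compound wells and 100% = cells with positive control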
Target sequence (Q8TDV0 whole entry, looked up): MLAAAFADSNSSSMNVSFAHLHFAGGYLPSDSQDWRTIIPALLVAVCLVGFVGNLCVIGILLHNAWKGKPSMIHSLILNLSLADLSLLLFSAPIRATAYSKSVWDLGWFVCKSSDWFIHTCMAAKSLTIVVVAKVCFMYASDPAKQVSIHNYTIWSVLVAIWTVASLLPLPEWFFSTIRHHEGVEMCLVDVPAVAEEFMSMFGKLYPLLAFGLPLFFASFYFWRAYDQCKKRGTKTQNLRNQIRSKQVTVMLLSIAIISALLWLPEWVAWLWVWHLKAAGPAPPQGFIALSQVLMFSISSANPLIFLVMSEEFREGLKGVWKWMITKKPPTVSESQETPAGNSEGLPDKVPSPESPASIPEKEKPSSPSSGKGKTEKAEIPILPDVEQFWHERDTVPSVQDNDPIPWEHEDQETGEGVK
MITF primary = human MITF inhibition, primary screen. O75030. AlphaScreen MITF homodimerization, bead proximity signal. inhibition, % at 2.6 µM. actives 0.91% (n = 650,000); in the data active means inhibition above about 50%;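 further: 0% = vehicle wells with protein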
TEAD-YAP inh = TEAD-YAP interaction inhibition; actives 1.4% (n = 640,000); HEK-TIYL cells, TEAD-Gal4/YAP UAS-luciferase luminescence; inhibition, % at 9.12 µM; in the data active means inhibition above about 32%;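 further: 0% = median of test compound wells and 100% = reference inhibitor wells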
FBW7 act = activators of human E3 ligase FBW7 | Q969H0 | AID 1259310 | AlphaScreen FBW7–phospho-cyclin E peptide binding, activator screen | normalized activity (activation), % at 26.1 µM | actives 0.13% (n = 650,000); in the data active means normalized activity above about 1.9%;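 further: purified mutant Fbw7 with reduced substrate affinity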
GPR151 conf act = human GPR151 activation, confirmation screen. shares compounds with GPR151 ag. GPR151 PathHunter beta-arrestin cells, luminescence, 90 min; % of EA-reagent control over plate median. activation, % at 11.2 µM. 6,700 tested, under 10 active. AID 1508609;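 active means mean percent activation across replicates above the confirmation screen cutoff of 4.91%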
GPR119 ag = activates human GPR119 in a GPR151 counter-screen. actives 0.3% (n = 6,700). activation, % at 11.2 µM. shares compounds with GPR151 ag. GPR119 PathHunter beta-arrestin cells, luminescence, 90 min; 0 = compound-well median, 100 = enzyme-acceptor control;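 active means mean percent activation in the counterscreen above 29.09%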;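 further: counterscreen on off-target GPR119 to flag nonselective hits from the GPR151 activator screen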
* marks the source's active call; other numbers are inactive results; . = no result shown; ! = a repeat was not active.

SMILES | GPR151 ag | MITF primary | TEAD-YAP inh | FBW7 act | GPR151 conf act | GPR119 ag
CCNC(=S)N(Cc1ccc(OC)cc1)C1CC(=O)N(c2ccc(OC)cc2)C1=O (centres undefined) | 0 | 6 | 2 | 0 | . | .
COC(=O)c1cc(-c2ccccc2)n(CC(=O)O)c1C | 5.5* | -7 | -26 | 0 | -1 | -9
CCC(C)NCCOc1ccc([N+](=O)[O-])cc1 (centres undefined) | 6.6* | -14 | 5 | 0 | 0 | 6
CSc1nc2sccn2c(=O)c1C(=O)NCc1ccccc1Oc1ccccc1 | 17* | 6 | 7 | 0 | 2 | 6
CN1CCN(C(=O)c2ccc(-c3nc(NCc4nc5ccccc5[nH]4)c4ncn(C5CCCCC5)c4n3)cc2)CC1 | 0 | 15 | 5 | 0 | . | .
CCOc1ccc(N(CC)C(=O)C(=O)Nc2ccc3nc4n(c(=O)c3c2)CCCCC4)cc1 | 11* | 12 | 8 | 1 | 1 | 5
CC(=O)Nc1ccc(S(=O)(=O)N(C)CCOCc2ccccc2)cc1 | 5.4* | 25 | 8 | 1 | 0 | -6
COc1ccc(-c2noc(N3CCCC(C(=O)NC4CCCc5ccccc54)C3)n2)cc1 (centres undefined) | 5.6* | -3 | 7 | 0 | 1 | -2
CCCC(c1nnnn1CCOC)N1CCN(c2cccc(C(F)(F)F)c2)CC1 (centres undefined) | 5.4* | 0 | -9 | 0 | -1 | -11
O=C1Cc2ccccc2N1c1ccccc1 | 9.9* | -6 | 0 | 1 | 1 | 5
O=C1NC(=S)NC(=O)C1=Cc1cc(Cl)ccc1OCc1ccc([N+](=O)[O-])cc1 | 1 | -10 | -31 | 0 | . | .
COc1ccc(CCNC(=O)c2cccc(-n3c(=S)[nH]c4cc(Cl)ccc4c3=O)c2)cc1OC | 5.8* | 13 | 5 | 0 | 0 | 4
CCOc1ccccc1N(CC(=O)Nc1ccccc1OC)S(C)(=O)=O | 8.9* | 0 | -3 | 0 | 0 | -9
C=CCNC(=S)N1CCn2c1nc1ccccc12 | 0 | 1 | 1 | 0 | . | .
COc1cccc(NC(=O)C(=O)N/N=C(\C)CC(=O)NC2CCCCCCC2)c1 | -3 | 3 | -50 | 0 | . | .
O=[N+]([O-])c1ccc2ncnc(N3CCN(Cc4ccc5c(c4)OCO5)CC3)c2c1 | 12* | 4 | 35* | -1 | 1 | 3
O=C(c1ccccc1)c1cc(Cl)cc2c1NC(c1cccc3ccccc13)C1CC=CC21 (centres undefined) | 0 | 10 | 0 | 0 | . | .
COc1ccccc1C1CC(=O)NC2=C1C(=O)CC(c1ccc(F)cc1)C2 (centres undefined) | -2 | 22 | 1 | 1 | . | .
CCOc1ccc(/C=C2/N=C(c3cncc(Br)c3)OC2=O)cc1 | 5.0* | 18 | 4 | 0 | 0 | -11
COc1cc2c(cc1OC)C(COc1ccc([N+](=O)[O-])cc1)N(C(=O)Nc1ccccc1)CC2 (centres undefined) | -3 | 15 | 3 | 0 | . | .
CCCCC1CCC(C(=O)OCC(=O)c2ccc(-c3ccc(Br)cc3)cc2)CC1 (centres undefined) | 6.6* | 4 | 9 | 0 | 0 | -4
Cc1ccc(C2=N/C(=C/c3ccc([N+](=O)[O-])cc3)C(=O)O2)cc1 | 7.9* | -7 | 2 | 0 | 0 | -8
c1csc(Cn2nnnc2CN2CCC(n3cnc4cccnc43)CC2)c1 | 0 | 6 | -11 | 0 | . | .
Fc1cccc(Oc2ncnc3c2cnn3-c2cccc(Cl)c2)c1 | -1 | -8 | -3 | 0 | . | .
O=C(Cc1ccccc1)N1CCC(c2nc3c(nnn3Cc3cccc(F)c3)c(=O)[nH]2)CC1 | 0 | 6 | 9 | 0 | . | .
SMILES | GPR151 ag | MITF primary | TEAD-YAP inh | FBW7 act | GPR151 conf act | GPR119 ag
CCOc1ccccc1/C=N/NC(=S)NC(C)C | 1 | -1 | 11 | 0 | . | .
CC(=O)c1cccc(NC(=O)CN(C)S(=O)(=O)c2ccc(F)cc2)c1 | 5.9* | 0 | -6 | 0 | -1 | -7
CCc1ccc(Nc2nnc(SCC(=O)O)s2)cc1 | 1 | -2 | -2 | 0 | . | .
COc1ccccc1-c1cnc2ccc(NCc3ccc(S(N)(=O)=O)cc3)nn12 | 9.4* | -11 | 3 | 0 | 0 | 9
OC(CN1CCOCC1)Cn1cnc2c(SCc3ccccc3)ncnc21 (centres undefined) | 6.0* | 9 | 0 | 0 | 1 | 0
O=C(CCCn1c(=O)oc2ccccc21)NNC(=O)COc1ccc(F)cc1 | 5.7* | 13 | -1 | 0 | 0 | -8
CCNC(=O)C(Cc1ccc([N+](=O)[O-])cc1)NC(=O)OCc1ccccc1 (centres undefined) | 5.6* | -2 | -11 | 0 | 0 | 6
CC(NC(=O)CCCn1c(=O)[nH]c2ccsc2c1=O)C12CC3CC(CC(C3)C1)C2 (centres undefined) | 1 | 2 | -5 | 0 | . | .
Cc1ccc(CCNS(=O)(=O)c2ccc3c(c2)OCCN3C)cc1 | 5.4* | 2 | 7 | 0 | 2 | 4
COc1ccccc1N1CCN(C2CCCN(Cc3ccc4nonc4c3)C2)CC1 (centres undefined) | 8.0* | 0 | 14 | 0 | 1 | -4
COc1ccc(-c2ccc(NCCCN(C)C)nc2)cc1 | 0 | -12 | 4 | 0 | . | .
COc1ccc([N+](=O)[O-])cc1/C=C1\C(=O)N(c2ccccc2)N=C1C | 8.1* | -2 | -2 | 0 | 0 | -1
O=C(Nc1c(F)cc(F)cc1Br)C(=O)NC1CC1 | 0 | 10 | -16 | 0 | . | .
COC(=O)C1=C(C)N(c2ccc(F)cc2)C(=O)/C1=C\c1cccc(O)c1 | 0 | 6 | 9 | 0 | . | .
O=C1NC(=O)C(=Cc2cc(Br)ccc2OCc2ccccc2F)C(=O)N1 | 14* | 2 | -10 | 0 | -1 | 9
CN1CCN(Cc2ccc(NC(=O)NCc3cccc4ccccc34)cc2)CC1 | 7.0* | -11 | 6 | 0 | 1 | 0
CCC(C)NC(=O)CSc1nc2ccccc2c(=O)n1CCCN1CCCCC1CC (centres undefined) | 1 | -5 | 1 | 0 | . | .
CCOc1ccc(C(=S)N2CCN(CC)CC2)cc1 | 1 | -12 | 13 | 0 | . | .
CNCCCC1c2ccccc2C=Cc2ccccc21 | 10*! | 5 | 2 | 0 | 0 | 2
CCN(CC)CCCN1C(=O)C(C)SC1c1ccccc1[N+](=O)[O-] (centres undefined) | 13* | 9 | 4 | 0 | 1 | 9
NC(=O)C[n+]1cccc(/C=N/O)c1 | 6.3* | 3 | -3 | 0 | 0 | -2
COc1ccc(S(=O)(=O)N(C)Cc2ccccc2C#N)cc1 | 2 | 8 | 6 | 0 | . | .
CCn1c(SCC(=O)c2ccccc2)nnc1C(C)C | 13* | -9 | -15 | 0 | 1 | 9
O=C1NC(CC(=O)N2CCC(C(=O)c3nc4ccccc4s3)CC2)c2ccccc21 (centres undefined) | 5.1* | 9 | 6 | 1 | -1 | -7
Cc1ccc(CNC(=O)c2sccc2-n2cccc2)cc1 | 5.6* | 16 | 2 | 0 | 0 | 7

Bioassay records from PubChem BioAssay.
